Test system: ULK3
Conditions: concentration: 1 μM, replicates: in singlicate; n = 1
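Further: KINOMEscan kinase panel screen.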

Row | Structure (SMILES) | %Inh [%]
1 | COc1cc(Nc2nccc(N3CCC(NC(=O)C4COc5ccccc5O4)C3)n2)cc(OC)c1OC (centres unmarked) [GSK1379761] | 69
2 | Cc1c(Cn2c(C)nn3c(=O)cc(N4CCO[C@H](C)C4)nc23)cccc1C(F)(F)F [GSK2373690] | 21
3 | COc1ccc(-n2cnc3c(N)ncnc32)cc1 [SKF-97236] | 10
4 | Nc1nc(-c2ccccc2F)c(-c2ccnc3ccccc23)s1 [GW560459] | 4
5 | O=C(Nc1n[nH]c2cc(-c3ccccc3F)ccc12)C1CC1 [SB-733371] | 33
6 | Cc1nnc(-c2ccc3ncn(-c4ccc(S(C)=O)cc4)c3c2)o1 (centres unmarked) | 0
7 | CCn1c(-c2ccoc2)nc2cnccc21 [SB-733887] | 11
8 | CCC(=O)c1c(-c2ccccc2)c2cc(Cl)ccc2c(=O)n1Cc1cc(S(C)(=O)=O)n(CC(F)F)n1 | 0
9 | FC(F)(F)c1ccc(-c2ncn(CCCN3CCOCC3)c2-c2ccncc2)cc1 [SB-217780] | 4
10 | COc1ccc(CNC(=O)NC2CCN(c3ccnc(Nc4ccc(F)cc4)n3)C2)cc1 (centres unmarked) [GSK1379706] | 0
11 | COc1cc2ncn(-c3cc(OCc4ccncc4Br)c(C(N)=O)s3)c2cc1OC [GW854278] | 36
12 | COC(=O)c1c(-c2ccccc2)c2cc(C)ccc2c(=O)n1Cc1ccccc1 | 0
13 | COc1ccc(-c2coc3ccc(-c4nnc(SCc5cccc(C#N)c5)o4)cc23)cc1 | 81
14 | Cc1ccc(-c2ccc3c(ccc4sc5c(c43)NC[C@@H](C)N=C5N(C)C)n2)cn1 | 0
15 | O=c1cc(N2CCOCC2)nc2n(Cc3ccc(F)c(Cl)c3)ccn12 [GSK2297099] | 8
16 | COc1cc2ncn(-c3cc(OCCCc4ccccc4)c(C(N)=O)s3)c2cc1OC [GSK205189] | 3
17 | CN1C(=O)C(Nc2cc(Cl)c(O)c(Cl)c2)=C(c2ccc(Cl)cc2)C1=O [SB-404321] | 0
18 | CCC(=O)c1c(-c2ccccc2)c2cc(Cl)ccc2c(=O)n1Cc1cc(C(=O)NC2CC2)n(C)n1 | 2
19 | O=C1NC(=O)C(c2ccccc2)=C1Nc1cccc(O)c1 [SB-390534] | 26

Row | Structure (SMILES) | %Inh [%]
20 | COc1cc2nccc(Nc3cccc(Oc4ccccc4)c3)c2cc1OC.Cl [GW284543] | 8
21 | Cc1nn2c(=O)cc(N3CCOCC3)nc2n1Cc1cccc(Cl)c1Cl [GSK2342769] | 11
22 | O=C(Nc1n[nH]c2nc(-c3ccccc3)c(Cl)cc12)C1CC1 [SB-734909] | 0
23 | Cl.NS(=O)(=O)c1cccc(Nc2cc(-c3ccc(F)cc3)n[nH]2)c1 [GW824645] | 12
24 | Cc1cc(Nc2nc(-c3cccc(C)n3)nc3ccccc23)ccn1 [GW872411] | 0
25 | Nc1n[nH]c2nnc(-c3ccccc3)c(-c3ccccc3)c12 [GW554060] | 16
26 | CCC(=O)c1c(-c2ccccc2)c2cc(Cl)ccc2c(=O)n1Cc1ccc(C(=O)O)cc1 | 0
27 | Nc1ncnc2c1ncn2-c1cccc(F)c1 [SKF-97560] | 21
28 | Cl.c1ccc(Cn2cnc3cc(Nc4ncnc5ccccc45)ccc32)cc1 [GW272142] | 5
29 | COc1cc2nccc(Nc3ccc(OCc4ccc(NC(C)=O)cc4)cc3)c2cc1OC.Cl [GW440135] | 13
30 | CCS(=O)(=O)c1ccc(OC)c(Nc2ncc(-c3ccc(F)cc3)o2)c1.Cl [GW591947] | 0
31 | Cc1cccc(-c2nc(Nc3ccc4c(cnn4C)c3)c3ccccc3n2)n1 [GW876731] | 0
32 | CCS(=O)c1ccc(-c2coc3ccc(-c4nnc(C)o4)cc23)cc1 (centres unmarked) | 0
33 | Cc1cccc(-c2cc(-c3c[nH]nc3-c3ccccn3)ccn2)c1 [GW679395] | 5
34 | COc1cccc(-n2cnc3c(N)ncnc32)c1 [SKF-97416] | 27
35 | CCC(=O)c1c(-c2ccccc2)c2cc(Cl)ccc2c(=O)n1Cc1cc(S(C)(=O)=O)n(CC(N)=O)n1 | 8
36 | CCCC(=O)Nc1n[nH]c2ncc(-c3cccc4ccccc34)cc12 [SB-642057] | 26
37 | Cc1nc(N(C)[C@H]2CN(C(=O)CC#N)CC[C@H]2C)c2cc[nH]c2n1 | 0

Test system: T1, VEGFR2
T1 construct: gene KDR
Conditions: concentration: 1 μM, replicates: in singlicate; n = 1

Row | Structure (SMILES) | %Inh [%]
38 | COc1cc(Nc2nccc(N3CCC(NC(=O)C4COc5ccccc5O4)C3)n2)cc(OC)c1OC (centres unmarked) [GSK1379761] | 0
39 | Cc1c(Cn2c(C)nn3c(=O)cc(N4CCO[C@H](C)C4)nc23)cccc1C(F)(F)F [GSK2373690] | 0
40 | COc1ccc(-n2cnc3c(N)ncnc32)cc1 [SKF-97236] | 0
41 | Nc1nc(-c2ccccc2F)c(-c2ccnc3ccccc23)s1 [GW560459] | 0
42 | O=C(Nc1n[nH]c2cc(-c3ccccc3F)ccc12)C1CC1 [SB-733371] | 4
43 | Cc1nnc(-c2ccc3ncn(-c4ccc(S(C)=O)cc4)c3c2)o1 (centres unmarked) | 3
44 | CCn1c(-c2ccoc2)nc2cnccc21 [SB-733887] | 65
45 | CCC(=O)c1c(-c2ccccc2)c2cc(Cl)ccc2c(=O)n1Cc1cc(S(C)(=O)=O)n(CC(F)F)n1 | 0
46 | FC(F)(F)c1ccc(-c2ncn(CCCN3CCOCC3)c2-c2ccncc2)cc1 [SB-217780] | 14
47 | COc1ccc(CNC(=O)NC2CCN(c3ccnc(Nc4ccc(F)cc4)n3)C2)cc1 (centres unmarked) [GSK1379706] | 9
48 | COc1cc2ncn(-c3cc(OCc4ccncc4Br)c(C(N)=O)s3)c2cc1OC [GW854278] | 31
49 | COC(=O)c1c(-c2ccccc2)c2cc(C)ccc2c(=O)n1Cc1ccccc1 | 0
50 | COc1ccc(-c2coc3ccc(-c4nnc(SCc5cccc(C#N)c5)o4)cc23)cc1 | 10
51 | Cc1ccc(-c2ccc3c(ccc4sc5c(c43)NC[C@@H](C)N=C5N(C)C)n2)cn1 | 0
52 | O=c1cc(N2CCOCC2)nc2n(Cc3ccc(F)c(Cl)c3)ccn12 [GSK2297099] | 4
53 | COc1cc2ncn(-c3cc(OCCCc4ccccc4)c(C(N)=O)s3)c2cc1OC [GSK205189] | 0
54 | CN1C(=O)C(Nc2cc(Cl)c(O)c(Cl)c2)=C(c2ccc(Cl)cc2)C1=O [SB-404321] | 0
55 | CCC(=O)c1c(-c2ccccc2)c2cc(Cl)ccc2c(=O)n1Cc1cc(C(=O)NC2CC2)n(C)n1 | 0
56 | O=C1NC(=O)C(c2ccccc2)=C1Nc1cccc(O)c1 [SB-390534] | 7

Row | Structure (SMILES) | %Inh [%]
57 | COc1cc2nccc(Nc3cccc(Oc4ccccc4)c3)c2cc1OC.Cl [GW284543] | 12
58 | Cc1nn2c(=O)cc(N3CCOCC3)nc2n1Cc1cccc(Cl)c1Cl [GSK2342769] | 0
59 | O=C(Nc1n[nH]c2nc(-c3ccccc3)c(Cl)cc12)C1CC1 [SB-734909] | 15
60 | Cl.NS(=O)(=O)c1cccc(Nc2cc(-c3ccc(F)cc3)n[nH]2)c1 [GW824645] | 35
61 | Cc1cc(Nc2nc(-c3cccc(C)n3)nc3ccccc23)ccn1 [GW872411] | 0
62 | Nc1n[nH]c2nnc(-c3ccccc3)c(-c3ccccc3)c12 [GW554060] | 0
63 | CCC(=O)c1c(-c2ccccc2)c2cc(Cl)ccc2c(=O)n1Cc1ccc(C(=O)O)cc1 | 0
64 | Nc1ncnc2c1ncn2-c1cccc(F)c1 [SKF-97560] | 6
65 | Cl.c1ccc(Cn2cnc3cc(Nc4ncnc5ccccc45)ccc32)cc1 [GW272142] | 0
66 | COc1cc2nccc(Nc3ccc(OCc4ccc(NC(C)=O)cc4)cc3)c2cc1OC.Cl [GW440135] | 96.2
67 | CCS(=O)(=O)c1ccc(OC)c(Nc2ncc(-c3ccc(F)cc3)o2)c1.Cl [GW591947] | 0
68 | Cc1cccc(-c2nc(Nc3ccc4c(cnn4C)c3)c3ccccc3n2)n1 [GW876731] | 0
69 | CCS(=O)c1ccc(-c2coc3ccc(-c4nnc(C)o4)cc23)cc1 (centres unmarked) | 10
70 | Cc1cccc(-c2cc(-c3c[nH]nc3-c3ccccn3)ccn2)c1 [GW679395] | 0
71 | COc1cccc(-n2cnc3c(N)ncnc32)c1 [SKF-97416] | 15
72 | CCC(=O)c1c(-c2ccccc2)c2cc(Cl)ccc2c(=O)n1Cc1cc(S(C)(=O)=O)n(CC(N)=O)n1 | 0
73 | CCCC(=O)Nc1n[nH]c2ncc(-c3cccc4ccccc34)cc12 [SB-642057] | 11
74 | Cc1nc(N(C)[C@H]2CN(C(=O)CC#N)CC[C@H]2C)c2cc[nH]c2n1 | 0

From PMC5540273 (PLoS ONE, 2017)
